Measurements taken from PubChem BioAssay AID463173 (ICCB-Longwood Screening Facility, Harvard Medical School, 2010).
Screen size: about 52,000 compounds; about 4,300 (8.3%) were called active. Rule as the data show it: active = survival mostly below about 52% (no sharp cut-off); inactive = mostly above about 56%. The entries come from a sample that favours actives as a whole.

What follows are compounds tested on DeltatarO mutant (assay: S. aureus survival, RN4220 and DeltatarO strains – OD600, teichoic acid synthesis inhibitors, primary screen (AID 463173)). Conditions: S. aureus RN4220 wild type/DeltatarO growth, OD600, 18 h, active compounds read low, screened at 18.75 µg/mL (by protocol).

Row | Compound | survival
1 | COc1ccccc1Nc1nn2c(=O)c3ccc(C(=O)NCCCOC(C)C)cc3nc2s1 | 71% (inactive)
2 | Cc1ccccc1-c1nnc(C2CCN(S(=O)(=O)c3ccc(Cl)cc3)CC2)o1 | 89% (inactive)
3 | O=C(O)c1ccc(NCc2nc3ccccc3n2CCOc2ccccc2Cl)cc1 | 59% (inactive)
4 | COc1ccc(N2CCN(C(=O)Cn3nc(Cc4cccnc4)c4ccccc4c3=O)CC2)cc1 | 108% (inactive)
5 | Cc1nn(C)c(C)c1S(=O)(=O)N(CC(=O)N1CCN(c2ccccc2)CC1)c1ccc(C(C)C)cc1 | 79% (inactive)
6 | CCSc1nnc(NC(=O)c2cc(=O)c3cc(C)c(C)cc3o2)s1 | 44% (active)
7 | Cc1ccc(NC(=O)CSc2nc3c([nH]c4ccccc43)c(=O)n2-c2ccccc2)c(C)c1 | 96% (inactive)
8 | O=C(c1ccc(CS(=O)(=O)c2c(Cl)cccc2Cl)o1)N1CCN(c2ccccc2)CC1 | 107% (inactive)
9 | O=c1cc2nc(-c3ccccc3F)nc(SCc3ccc(Br)cc3)n2[nH]1 | 0% (active)
10 | CCOc1ccc(NC(=O)CC2C(=O)N(c3cccc(C)c3)C(=O)N2Cc2cccnc2)cc1 (centres undefined) | 55% (inactive)
11 | CCN(C(=O)Cn1c(=O)oc2cc(Cl)ccc21)c1cccc(C(F)(F)F)c1 | 67% (inactive)
12 | CCc1ccc2oc(-c3cccc(NC(=O)c4cc5ccccc5o4)c3)nc2c1 | 14% (active)
13 | CCc1ccccc1NC(=O)CC1Sc2ccc(C(F)(F)F)cc2NC1=O (centres undefined) | 82% (inactive)
14 | COC(=O)c1ccccc1NC(=O)c1ccc2c(c1)CCN2S(=O)(=O)c1ccc(Cl)cc1 | 69% (inactive)
15 | Cc1ccc(C)c(N2CCN(Cc3nnc(-c4ccccc4)o3)CC2)c1 | 91% (inactive)
16 | Cc1cccc(C)c1-n1ncc(C(=O)NCCN2CCN(C)CC2)c1C1CCN(C(=O)OC(C)(C)C)CC1 | 8% (active)
17 | COc1ccccc1CNC(=O)c1ccc2nc(CCc3ccccc3)oc2c1 | 83% (inactive)
18 | O=C(/C=C/c1ccco1)OCCN1CCOCC1 | 69% (inactive)
19 | Brc1ccc(-c2nc(N3CCN(c4ccccc4)CC3)c3ccccc3n2)cc1 | 117% (inactive)
20 | Cc1cc(C)cc(NC(=O)C2CCN(S(=O)(=O)c3ccc4c(c3)oc(=O)n4C)CC2)c1 | 95% (inactive)
21 | CCOc1ccc(C(=O)Nc2nnc(S(=O)(=O)Nc3ccccc3)s2)cc1 | 34% (active)
22 | Fc1ccccc1N1CCN(c2c3c(nc4nncn24)CCC3)CC1 | 81% (inactive)
23 | Cc1ccc(-c2nc3ccccc3o2)cc1NC(=O)c1cccc2c(Cl)cccc12 | 47% (active)
24 | Cc1cc(OCC(=O)N(Cc2ccc(N(C)C)cc2)C2CCS(=O)(=O)C2)cc(C)c1Cl (centres undefined) | 97% (inactive)
25 | Fc1ccc(Nc2nc(Nc3ccc(F)cc3)nc(N3CCOCC3)n2)cc1 | 87% (inactive)

Row | Compound | survival
26 | CCN1CCN(CCCNC(=O)c2cnn(-c3ccc(C)cc3C)c2C2CCN(C(=O)OC(C)(C)C)CC2)CC1 | 144% (inactive)
27 | NC(=O)c1ccccc1NC(=O)CN1c2ccccc2S(=O)(=O)c2ccccc21 | 92% (inactive)
28 | CCCN(C(=O)CCc1nc(-c2ccc(C)cc2)no1)c1ccc(OCC)cc1 | -4% (active)
29 | COc1cccc(C(=O)c2cn(CC(=O)Nc3ccc4c(c3)OCCO4)c3nc(C)ccc3c2=O)c1 | 68% (inactive)
30 | O=c1c2oc3ccccc3c2n(Cc2ccc(Cl)cc2)c(=O)n1Cc1ccccc1 | 108% (inactive)
31 | CCOc1ccc(C(CC(=O)Nc2ccc(C(=O)OC)cc2)N2Cc3ccccc3C2=O)cc1OC (centres undefined) | 73% (inactive)
32 | Cc1ccc2c(=O)cc(C(=O)N(Cc3ccc(C(C)(C)C)cc3)C3CCS(=O)(=O)C3)oc2c1 (centres undefined) | 35% (active)
33 | Fc1cccc(Cl)c1CNCCSc1nnnn1-c1ccccc1 | 79% (inactive)
34 | Cc1cccc(NC(=O)Cn2c(=O)n(CCC(=O)N3CCc4ccccc4C3)c(=O)c3ccccc32)c1 | 88% (inactive)
35 | CS(=O)(=O)N1CCc2cc(C(=O)NCc3ccccc3)ccc21 | 81% (inactive)
36 | CCN(CC)S(=O)(=O)c1ccc2c(c1)c(=O)c(C(=O)N1CCN(c3cccc(C)c3)C(C)C1)cn2C (centres undefined) | 78% (inactive)
37 | CCc1ccc(NC(=O)CN2C(=O)CC(c3ccccc3)Sc3ccccc32)cc1 (centres undefined) | 113% (inactive)
38 | CCSc1nn(CC(=O)Nc2ccc(C(=O)OC)cc2)c(N)c1S(=O)(=O)c1ccc(C)cc1 | 37% (active)
39 | COc1ccc(-c2noc(N3CCN(c4cccc(C)c4C)CC3)n2)cc1OC | 94% (inactive)
40 | CCc1ccc(CNC(=O)C(C)n2ccc3cc(S(=O)(=O)N4CCCCCC4)ccc32)cc1 (centres undefined) | 94% (inactive)
41 | CC1CCCN(C(=O)CSc2c3c(nc4cc(Cl)ccc24)CCCC3)C1 (centres undefined) | -5% (active)
42 | Cc1ccc(C)c(N2CCN(C(=O)C3CCCN(Cc4nc(-c5cccc(Cl)c5)oc4C)C3)CC2)c1 (centres undefined) | 78% (inactive)
43 | CC(C)(C)n1cnc2cc(NS(=O)(=O)c3ccccc3)ccc21 | 86% (inactive)
44 | COc1c(Cl)cc(Cl)cc1/C=C(\C#N)c1nc(-c2ccc(Cl)cc2)cs1 | 122% (inactive)
45 | CCOc1nc(Nc2ccccc2)nc(OCC)n1 | 115% (inactive)
46 | COc1ccc(NC(=O)c2cc3c(=O)n(Cc4cccs4)ccc3nc2C)cc1 | 75% (inactive)
47 | CCCn1c(SCc2nc(-c3ccccc3OCC)no2)nnc1-c1ccc(Cl)cc1 | 43% (active)
48 | CCOCCCN(Cc1ccco1)C(=O)c1cc2c(s1)-c1c(C)cccc1OC2 | -3% (active)
49 | Cc1ccc(C)c(NC(=O)c2ccc(CN3CC(=O)N4CCCCC4C3=O)cc2)c1 (centres undefined) | 54% (inactive)
50 | CCCc1nn2c(=O)cc(COC(=O)c3cccc(NC(=O)CCc4ccccc4)c3)nc2s1 | 131% (inactive)

Row | Compound | survival
51 | CNC(=S)N1C2CCC1CC(NC(=O)NC13CC4CC(CC(C4)C1)C3)C2 (centres undefined) | 79% (inactive)
52 | O=C(CN1C(=O)COc2ccc(S(=O)(=O)N3CCOCC3)cc21)N1CCN(c2ccc(F)cc2)CC1 | 99% (inactive)
53 | COc1ccc(C)cc1NC(=O)Nc1cc(C(=O)NCc2ccc(C)cc2)ccc1N1CCCC1 | 82% (inactive)
54 | CCS(=O)(=O)N1CC(=O)N(c2ccc(C)c(C)c2)C(C)(C(=O)NC2CCCCC2)C1 (centres undefined) | 87% (inactive)
55 | Cc1cccc(NC(=O)CCn2nc(C)c3c(C)n(-c4ccccc4)nc3c2=O)c1C | 57% (inactive)
56 | Cc1cc(-n2c(C)nc3ccccc3c2=O)ccc1NC(=O)c1ccc(C)c([N+](=O)[O-])c1 | 37% (active)
57 | COc1cccc(N2CCN(c3ccc4nnc(CCC(=O)O)n4n3)CC2)c1 | 89% (inactive)
58 | CCN(CC)CCCNC(=O)c1ccc2c(c1)sc1nc(-c3ccc(C)cc3)cn12 | 24% (active)
59 | COc1ccc(CCNC(=O)c2cc(=O)c3ccc(C)cc3o2)cc1OC | 62% (inactive)
60 | O=C(COc1ccccc1)NCCc1csc(-c2cccc(F)c2)n1 | 78% (inactive)
61 | O=C(CSc1ncc2c(n1)-c1ccccc1N(Cc1ccccc1)S2(=O)=O)Nc1ccccc1 | -5% (active)
62 | Cc1ccc2c(=O)cc(C(=O)NCc3ccccc3)oc2c1 | 39% (active)
63 | COc1ccc(N2C(=O)CS(=O)(=O)C23C(=O)N(Cc2ccccc2F)c2ccccc23)cc1Cl (centres undefined) | 75% (inactive)
64 | COc1ccc(N(Cc2ccccc2)C(=O)c2nc(SC)ncc2Cl)cc1 | 99% (inactive)
65 | Cc1ccc(CNC(=O)CSc2c(C(C)C)cnc3c2c(=O)n(C)c(=O)n3C)cc1 | 85% (inactive)
66 | CCOc1cccc(C(=O)Nc2ccc(Cl)cn2)c1 | 72% (inactive)
67 | CCC(=O)Oc1ccc(/C=C(\C#N)c2nc3ccccc3[nH]2)cc1OC | 47% (inactive)
68 | COc1cc2nc(C3CCC3)n(N)c(=O)c2cc1OC | 75% (inactive)
69 | COc1ccc(C2=CC(c3ccc(F)cc3)n3ncc(C(=O)Nc4ccc(C)cc4)c3N2)cc1 (centres undefined) | 106% (inactive)
70 | CSc1nc(-c2ccc(Cl)cc2)nn1S(=O)(=O)c1ccc(NC(C)=O)cc1 | 43% (active)
71 | CC(C)(C)C(=O)Nc1cccc(C(=O)OCc2cc(=O)n3nc(C4CCCCC4)sc3n2)c1 | 124% (inactive)
72 | COc1ccc(OC)c(NC(=O)c2cnc(Nc3ccc(C)c(Cl)c3)c3ccccc23)c1 | 44% (active)
73 | COC(=O)c1ccccc1N(C)S(=O)(=O)c1cc2c3c(c1)CC(=O)N3CCC2 | 78% (inactive)
74 | Cc1ccc(CNC(=O)CC(C)S(=O)(=O)c2cc3c(cc2C)NC(=O)CO3)cc1 (centres undefined) | 89% (inactive)
75 | COc1ccccc1CNC(=O)c1ccc2c(c1)sc1nc(-c3ccc(F)cc3)cn12 | 63% (inactive)

Row | Compound | survival
76 | COc1ccc(NC(=O)CCNS(=O)(=O)c2ccc3c(c2)CCCC(=O)N3)cc1 | 101% (inactive)
77 | Cc1ccc(S(=O)(=O)C(CNC(=O)c2ccc(C(F)(F)F)cc2)c2ccco2)cc1 (centres undefined) | 130% (inactive)
78 | CC(=O)N1c2c(cc(Br)cc2S(=O)(=O)Nc2ccc(OC(F)(F)F)cc2)CC1C (centres undefined) | 66% (inactive)
79 | Cc1ccccc1OCCCCn1c(C2CC(=O)N(c3ccccc3Cl)C2)nc2ccccc21 (centres undefined) | 76% (inactive)
80 | CCc1ccc(-c2nc(CN3CCC(C(=O)NCCc4ccc(C)cc4)CC3)c(C)o2)cc1 | 95% (inactive)
81 | CCc1nc2nc(C)cc(Nc3ccc(Br)cc3F)n2n1 | 128% (inactive)
82 | O=C(Cn1cnc2scc(-c3ccccc3)c2c1=O)NCc1ccco1 | 60% (inactive)
83 | CCOc1ccc(N(CC)S(=O)(=O)c2cc(Br)cc3c2N(C(C)=O)C(C)C3)cc1 (centres undefined) | 60% (inactive)
84 | CCCCOc1ccccc1C(=O)N(Cc1ccc(C)o1)C1CCS(=O)(=O)C1 (centres undefined) | 71% (inactive)
85 | CCOc1ccc(CCNC(=O)c2cc3c(=O)n(CC)c4ccccc4c3s2)cc1OCC | 60% (inactive)
86 | CCOc1ccc(N(CC(=O)Nc2ccccc2CC)S(=O)(=O)c2c(C)noc2C)cc1 | 79% (inactive)
87 | CC1CCN(c2nc3c(S(=O)(=O)c4ccc(Cl)cc4)nnn3c3ccsc23)CC1 | 113% (inactive)
88 | CCOC(=O)c1cnc2ccc(Cl)cc2c1Nc1ccc(N2CCOCC2)cc1 | 0% (active)
89 | Cc1cccc(-c2noc(-c3ccc(N4CCCC4)c([N+](=O)[O-])c3)n2)c1 | 82% (inactive)
90 | Cc1ccc(C)c(N2CCN(CCCNC(=O)c3ccc4nc(N5CCCCC5)sc4c3)CC2)c1 | 71% (inactive)
91 | Cc1cc(=O)[nH]c2c(C)c(Cl)ccc12 | 93% (inactive)
92 | O=c1c2oc3ccccc3c2n(Cc2ccc(F)cc2)c(=O)n1Cc1ccco1 | 71% (inactive)
93 | COc1ccc(OCc2nnc(SCC(=O)NCc3ccco3)o2)cc1 | 85% (inactive)
94 | CC(=O)c1ccc(Nc2cc(C)nc3nc(Cc4ccccc4)nn23)cc1 | 64% (inactive)
95 | CCSc1nc2sc3c(c2c(=O)n1-c1ccc(C)cc1)CCCC3 | 0% (active)
96 | CCC(Oc1ccccc1)C(=O)Nc1ccc(OCc2cc(=O)n3ccc(C)cc3n2)cc1 (centres undefined) | 91% (inactive)
97 | COc1cccc(/C=C/c2nc(C#N)c(NC3CCCCC3)o2)c1 | 69% (inactive)
98 | N#Cc1cc2cc3c(cc2nc1SCC(=O)N1CCN(c2ccc(F)cc2)CC1)OCCO3 | 67% (inactive)
99 | Cc1c(-c2ccccc2)nc2c(Cl)cccc2c1C(=O)OCC(=O)c1ccc(F)cc1 | 75% (inactive)
